Assay outcomes: PubChem, National Center for Advancing Translational Sciences (NCATS)
Vaccinia Venus – vaccinia inhibition (Venus reporter); AID 720580; Vaccinia virus Venus reporter expression, fluorescence; Potency, µM (doses to about 36.5 µM), inactives show at the top dose activity change, negative = inhibition, actives largely listed as inhibitors; hit rate 0.46% among 330,000; calls by dose curve; tested in A549 cells; also: nearly all actives have a fitted effect of over 30% in size
Vaccinia mCherry – vaccinia inhibition (mCherry reporter); Vaccinia virus mCherry reporter infection, fluorescence; Potency, µM (series often up to 36.5 µM), inactives show at the highest dose activity change, negative = inhibition, usual class: inhibitors; hit rate 0.63% among 310,000; calls by dose curve; tested in A549 cells; also: nearly all actives have a fitted effect of over 35% in size
Sm TGR inh – inhibitors of Schistosoma mansoni thioredoxin glutathione reductase; Q962Y6; purified TGR, DTNB reduction, TNB absorbance 405 nm; Potency, µM (top dose mostly 114 µM), for the others: at the highest dose activity change, negative = inhibition, hits mostly inhibitors; hit rate 3% among 360,000; active = well fitted inhibition curve with a large enough effect; inconclusive = small, poorly fitted or top-dose-only effect; inactive = no such curve, though single readings can be large or run the other way; also: nearly all actives have a fitted effect of over 60% in size
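TGR 20 nM + NADPH 100 uM (dispensed conc.), cpd preinc 15 min RT; start with NADPH (500 uM addition) then DTNB (15 mM addition). Kinetic TNB absorbance, 405 nm filter. Four-parameter Hill fit across titration.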
MARV entry inh – inhibitors of Marburg virus binding or cell entry; Potency, µM (titrated, usually from 37.8 µM), inactives show at the top dose activity change, negative = inhibition, actives largely listed as inhibitors; Marburg virus pseudotyped entry inhibition, cell reporter; hit rate 1.8% among 300,000; calls by dose curve; tested in HEK293 cells
FMDV antiviral – foot and mouth disease virus antiviral activity; FMDV antiviral cell-based qHTS; Potency, µM (titrated, usually from 57.9 µM), inactives show top-dose activity change, negative = inhibition, usual class: inhibitors; hit rate 1.2% among 410,000; AID 1159524; calls by dose curve; tested in HEK293T cells; also: read-out not given here; nearly all actives have a fitted effect of over 45% in size
LASV entry inh – blocks Lassa virus binding to or entry into cells | Lassa virus pseudotype entry inhibition, cell reporter | Potency, µM (highest dose often 37.9 µM), for inactives: top-dose activity change, negative = inhibition, most hits filed as inhibitors | hit rate 1.2% among 300,000; calls by dose curve; tested in HEK293 cells; also: nearly all actives have a fitted effect of over 50% in size
Active calls of the source: *; i = inactive; ? = inconclusive; / = no result given; [ ] = another dose, or the depositor's remark. Rows were chosen to be rich in hits. Some 5.4% of all compounds tested hit in one or more screens of this group. % is scaled to controls: 0 for no effect and ±100 for the full control effect; potency is read from the fitted curve at half-maximal effect.

SMILES | Vaccinia Venus | Vaccinia mCherry | Sm TGR inh | MARV entry inh | FMDV antiviral | LASV entry inh
Cc1ccc(S(=O)(=O)Cn2nnnc2C(c2ccccc2)N2CCN(c3ncccn3)CC2)cc1 (stereo not drawn) | / | / | -0.6% | -12.2% | 7.1% | 2.2%
CCc1ccccc1Nc1nc(N)nc(COC(=O)c2cccn2C)n1 | / | / | 1.3% | 8.2µM* | 27.4% | ?
Brc1ccc(-c2ncc3ccccn23)cc1 | / | / | 28.2µM* | / | 26.7% | /
C/C(=N\NC(=O)c1ccc(Cl)cc1)c1ccccn1 | ? | ? | -25.0% | 0.891µM* | ? | 1.26µM*
COc1ccccc1NC(=O)N1CCN(c2cc(-c3ccccc3)nc3ncnn23)CC1 | / | / | 6.5% | ? | 31.6µM* | -27.5%
CC1CC[C@@]2(OC1)OC1C(O)C3C4CC[C@H]5CC(O[C@@H]6O[C@@H](CO)[C@H](OC7OC(CO)C(O)C(OC8OCC(O)C(O)[C@H]8O)[C@@H]7O[C@@H]7OC(CO)[C@H](O)[C@@H](O[C@@H]8OC(CO)C(O)C(O)C8O)C7O)C(O)C6O)C(O)C[C@]5(C)C4CC[C@]3(C)C1C2C (stereo partly drawn) | 8.91µM* | 7.94µM* | / | / | 35.5µM* | /
C=CCC[C@H](Cc1ccc(F)cc1)C(=O)OC[C@@H](NC(=O)[C@@H](CC=C)CC(=O)N(CCO)Cc1ccccc1)C(C)(C)C | 12.6µM* | ? | / | / | ? | /
c1ccn2cc(-c3ccc4c(c3)OCO4)cc2c1 | 21.4% | -12.5% | 44.7µM* | -2.3%[46.1 µM] | 45.2% | 3.1%
Nc1ccc(-c2nc3ccc(C(=O)O)cc3s2)cc1 | 2.1% | -12.5% | 0.8% | 0.461µM* | ? | 0.461µM*
Cc1ccc(C(=O)NCC(c2cccs2)S(=O)(=O)c2cccs2)cc1 (stereo not drawn) | -22.4% | ? | ? | / | ? | -23.1%[46.1 µM]
CNc1oc(-c2ccc(C)cc2)nc1P(=O)(c1ccccc1)c1ccccc1 | -25.9% | -17.6% | -10.3% | ? | -17.7% | 20.6µM*
COc1ccc(Br)cc1CNc1ccc(O)cc1 | 0.0% | -7.9% | 28.2µM* | -2.5% | -27.7% | -15.7%
Cc1oc(-c2ccccc2F)nc1CS(=O)CC(=O)NCc1cccs1 (stereo not drawn) | -1.8% | -13.7% | -30.0% | / | 22.3% | /
Cc1ccc2c(c1)c1c3n2CCCN(Cc2ccccc2)C3CCC1 (stereo not drawn) | / | / | 1.2% | 7.5% | 10.3% | -23.5%
O=C(CCCN1C(=O)c2cccc3cccc(c23)C1=O)N1CCN(c2ccccc2)CC1 | -23.6% | ? | -13.5% | 7.8% | ? | -9.7%
CC(C)c1cnc2c(c1SCc1ccc([N+](=O)[O-])cc1)c(=O)n(C)c(=O)n2C | -12.4% | -19.0% | 19.6% | / | -26.1% | -5.0%[46.1 µM]
O=C(C(c1ccccc1)c1ccccc1)N1CCCc2ccccc21 | -8.8% | i | -23.3% | 14.1µM* | -6.7% | -20.1%
CCCNS(=O)(=O)c1ccc(CCC(=O)Nc2cc(Cl)ccc2Oc2ccccc2)cc1 | ? | / | 1.3% | ? | ? | ?
CCOC(=O)c1[nH]c2c(c1Cc1ccccc1)C(=O)CC(c1ccc(C(C)(C)C)cc1)C2 (stereo not drawn) | -9.0% | -11.7% | -1.3% | ? | 0.0% | -14.3%[46.1 µM]
COc1ccc2[nH]c(=O)c(C(c3nnnn3C3CCCC3)N(C)C3CCCCC3)cc2c1 (stereo not drawn) | / | / | -1.5% | 5.17µM* | 32.6% | 1.6%
O=C(CN1CCN(C(=O)c2ccco2)CC1)N1CCc2[nH]c3ccccc3c2C1 | -1.4% | -6.3% | 20µM* | 13.7%[46.1 µM] | -15.5% | 16.0%[46.1 µM]
COc1ccc(N/N=C(/C(N)=O)C2=NC(C)(C)Cc3ccccc32)cc1 | ? | 14.1µM* | -2.7% | ? | -19.3% | ?
COc1ccccc1N1CCN(C(=O)c2cnc(N3CCCCC3)c3ccccc23)CC1 | -26.3%[7.34 µM] | ? | -12.8% | / | ? | ?
CCOc1cccc(CNCCc2c(C)[nH]c3ccc(OC(F)(F)F)cc23)c1O | 10µM* | ? | 0.0% | / | 14.1µM* | /
CCc1cc(-c2[nH]ncc2-c2ccc3c(c2)OCO3)c(O)cc1O | ? | ? | 5.6% | ? | / | ?
SMILES | Vaccinia Venus | Vaccinia mCherry | Sm TGR inh | MARV entry inh | FMDV antiviral | LASV entry inh
COc1cc(OC)c(OC)cc1CN1CCc2nc(Nc3ccc4c(c3)OCCO4)ncc2C1 | -12.4% | -14.7% | ? | / | ? | 0.5%[46.1 µM]
Cc1c(C(=O)c2ccc(F)cc2F)c2ccccn2c1CCc1ccccn1 | -13.6% | -13.8% | / | / | ? | /
CCC(=O)N1CCc2cc(S(=O)(=O)Nc3ccc4c(c3)OCCO4)ccc21 | ? | -29.4% | -1.3% | 7.94µM* | -13.3% | -13.2%
CCOc1ccc(NS(=O)(=O)c2cnc(Cl)c(Cl)c2)cc1 | 12.6µM* | ? | -24.7% | ? | -20.5% | ?
Cc1c(C(=O)c2ccc(F)cc2F)c2ccccn2c1CCC#N | -13.8% | i | 35.5µM* | 3.3%[46.1 µM] | -6.7% | 4.9%
COc1cc(/C=C/c2ccc3cccc(O)c3n2)cc(OC)c1OC | -21.8% | 8.91µM* | 3.7% | ? | 1.1% | ?
O=C(CSc1ncc(S(=O)(=O)c2ccc(Cl)cc2)c(=O)[nH]1)Nc1ccc2c(c1)OCCO2 | 11.6% | 6.9% | -0.5% | 1.8%[46.1 µM] | -8.9% | /
COc1ccc(NC(=O)CN(C)C(=O)c2cc(-c3ccco3)nc3ccccc23)cc1 | 0.2% | -12.6% | 5.01µM* | -21.1% | ? | ?
CCc1ccc(NC(=O)C2CCCN(S(=O)(=O)c3ccc(F)cc3)C2)cc1 (stereo not drawn) | -21.3% | -14.1% | 3.5% | -28.5%[46.1 µM] | ? | ?
C=CCOC(=O)C1=C(C)OC(N)=C(C#N)[C@@]12C(=O)N(CN1CCOCC1)c1ccccc12 | / | / | / | 16.5%[46.1 µM] | / | /
O=c1[nH]c2ccc(N=Cc3c(O)ccc4cc(Br)ccc34)cc2[nH]1 | 0.2% | -10.5% | 31.6µM* | ? | -17.9% | -7.7%
COc1cc2c(C#CCO)c(-c3ccc(C#N)cc3)oc(=O)c2cc1OC | -8.6% | -28.3% | / | / | -9.2% | /
CCOC(=O)c1ccccc1NC(=O)N(Cc1ccco1)C1CCN(C(C)=O)CC1 | -8.0% | 24.2% | 1.7% | / | -26.7% | -4.9%[46.1 µM]
CCOc1cc(CNC(=O)Cn2c(-c3cccs3)cc3cc(F)ccc32)ccc1OC | -16.8% | -10.9% | -0.9% | / | -17.5% | -3.8%[46.1 µM]
O=C(Nc1ccc2oc(-c3cccnc3)nc2c1)c1ccc(-c2cccc(OC(F)(F)F)c2)o1 | -18.7% | -2.8% | 10µM* | / | ? | 15.2%[46.1 µM]
CCN(CC)C(NC(=O)c1ccccc1)C(=O)c1ccccc1 (stereo not drawn) | -16.5% | / | 79.4µM* | 0.0% | 20.7% | 7.4%
COc1cccc(C2(CSc3nnc(-c4cc(OC)c(OC)c(OC)c4)o3)OCCO2)c1 | -16.1% | / | 1.3% | -16.4% | ? | 11.2µM*
CN1OC[C@@H]2CN[C@H](c3ccc(-c4cc5ccccc5o4)cc3)C[C@@H]21 | -17.9% | ? | / | / | 0.355µM* | /
